Measurements as given in the supplement of paper PMC12636033.
± gives the standard deviation of the averaged measurements. The full ranking holds about 33,000 sequences; the median of “E-score (rank enrichment, -0.5 to 0.5)” is about -0.0028, and the highest 2% start at about 0.23. What follows is part of a selection rich in the highest values, with near analogues and random picks from the rest.

These sequences were tested on 2Sb-muMax20 (muMax20 with two 1,3-bis(methyl)benzene Cys staples, A13C/A17C and Q88C/A92C, C-terminal Lys) (assay: PBM 8-mer E-score (E-score (rank enrichment, -0.5 to 0.5)); higher = stronger preferential binding).
Experimental: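 Protein binding microarray (universal PBM chip covering all 10-mers in fixed probe flanks) with chemically synthesized human Max(13-93) bHLH-LZ analogs (not full-length Max) bearing noncanonical residues (hArg, Tha, Aib, Nle at 65) and aromatic Cys staples. Read-out per 8-mer (and its reverse complement): E-score (rank-based enrichment, -0.5 to 0.5) and Z-score of median probe intensity.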
CATGCATA was tested, and the “PBM 8-mer E-score” value was 0.177 ± 0.0083. With CGAATGCA the “PBM 8-mer E-score” value was 0.248 ± 0.035. CGACATTC was tested, and the “PBM 8-mer E-score” value was -0.0236 ± 0.057. With ATTATTTG the “PBM 8-mer E-score” value was 0.197 ± 0.0069. With ATCTACTC the “PBM 8-mer E-score” value was -0.0796 ± 0.04. With GCGGGACA the “PBM 8-mer E-score” value was -0.0586 ± 0.068. With ATATATGA the “PBM 8-mer E-score” value was 0.203 ± 0.014. In the case of CACCGAGG, the “PBM 8-mer E-score” value is reported as -0.221 ± 0.014. In the case of AATAAAAT, the “PBM 8-mer E-score” value is reported as 0.0858 ± 0.023. For AATCCGCA, the “PBM 8-mer E-score” value was -0.0479 ± 0.02. For AATAATCA, the “PBM 8-mer E-score” value was 0.0347 ± 0.023. GAACATGC was tested, and the “PBM 8-mer E-score” value was 0.136 ± 0.0025. In the case of CCATGTTA, the “PBM 8-mer E-score” value is reported as 0.111 ± 0.079. In the case of CCACCCTC, the “PBM 8-mer E-score” value is reported as 0.234 ± 0.036. With AGCGTATG the “PBM 8-mer E-score” value was 0.0491 ± 0.018. With ATAGATAA the “PBM 8-mer E-score” value was 0.185 ± 0.09. With CACATTGG the “PBM 8-mer E-score” value was -0.033 ± 0.038. For GCATGCGC, the “PBM 8-mer E-score” value was 0.112 ± 0.049. ATCACAAA was tested, and the “PBM 8-mer E-score” value was 0.187 ± 0.032. In the case of ACCGGGAT, the “PBM 8-mer E-score” value is reported as -0.253 ± 0.025. For CACATACA, the “PBM 8-mer E-score” value was 0.0172 ± 0.022. For TAACATAA, the “PBM 8-mer E-score” value was 0.217 ± 0.058. For AGTACGTA, the “PBM 8-mer E-score” value was 0.183 ± 0.018. In the case of CCACAGAG, the “PBM 8-mer E-score” value is reported as -0.0457 ± 0.076. For ATTCTTTG, the “PBM 8-mer E-score” value was 0.0288 ± 0.029. For CCTACCCG, the “PBM 8-mer E-score” value was -0.0857 ± 0.0032. For AGTCATTC, the “PBM 8-mer E-score” value was 0.129 ± 0.077. ATTCGTCG was tested, and the “PBM 8-mer E-score” value was -0.057 ± 0.028. With ACCTCCGG the “PBM 8-mer E-score” value was -0.194 ± 0.037. ATAAAGCA was tested, and the “PBM 8-mer E-score” value was 0.261 ± 0.077. For ACCCCTTC, the “PBM 8-mer E-score” value was 0.328 ± 0.018. In the case of AAATAAAT, the “PBM 8-mer E-score” value is reported as 0.172 ± 0.013. In the case of ATGAATGG, the “PBM 8-mer E-score” value is reported as 0.297 ± 0.033. With GAAGCGAC the “PBM 8-mer E-score” value was -0.0841 ± 0.007. For CTATCCTC, the “PBM 8-mer E-score” value was -0.015 ± 0.015. For ATATGAAG, the “PBM 8-mer E-score” value was -0.0272 ± 0.098. In the case of ACCCACCG, the “PBM 8-mer E-score” value is reported as 0.0752 ± 0.014. In the case of TTACTAAA, the “PBM 8-mer E-score” value is reported as 0.035 ± 0.037. With TAATATAA the “PBM 8-mer E-score” value was 0.152 ± 0.00074. For GTATTATA, the “PBM 8-mer E-score” value was 0.238 ± 0.024. With ATTTTTAC the “PBM 8-mer E-score” value was 0.127 ± 0.05. For AAGGTAAG, the “PBM 8-mer E-score” value was -0.0254 ± 0.00071. ACCACGAC was tested, and the “PBM 8-mer E-score” value was -0.0523 ± 0.04. In the case of GCCCCCCC, the “PBM 8-mer E-score” value is reported as -0.18 ± 0.13. For CTCTACTA, the “PBM 8-mer E-score” value was 0.168 ± 0.024. For AACAGCGA, the “PBM 8-mer E-score” value was -0.213 ± 0.047. In the case of CAAATATA, the “PBM 8-mer E-score” value is reported as 0.151 ± 0.0063. For CAAATTCC, the “PBM 8-mer E-score” value was 0.117 ± 0.042. For AGGCGGGA, the “PBM 8-mer E-score” value was 0.08088 ± 0.00027. With GACAAGTC the “PBM 8-mer E-score” value was -0.141 ± 0.038. For AGTTTATA, the “PBM 8-mer E-score” value was 0.235 ± 0.044. For ACAATAAA, the “PBM 8-mer E-score” value was 0.157 ± 0.082. For GTCTTCAC, the “PBM 8-mer E-score” value was -0.127 ± 0.079. With CGCATGCA the “PBM 8-mer E-score” value was 0.171 ± 0.028. For GGTATATA, the “PBM 8-mer E-score” value was 0.235 ± 0.013. With ACTAATTA the “PBM 8-mer E-score” value was 0.226 ± 0.024. For TAGCTTCA, the “PBM 8-mer E-score” value was 0.122 ± 0.05. For GGGGTATA, the “PBM 8-mer E-score” value was 0.217 ± 0.071. For AATACCCG, the “PBM 8-mer E-score” value was -0.105 ± 0.092. AATATGAA was tested, and the “PBM 8-mer E-score” value was 0.271 ± 0.004. In the case of CGTGGGCA, the “PBM 8-mer E-score” value is reported as 0.00349 ± 0.003. In the case of AATGGGTA, the “PBM 8-mer E-score” value is reported as 0.039 ± 0.0031. AAAAGCCA was tested, and the “PBM 8-mer E-score” value was 0.0803 ± 0.036. GCTGCAAA was tested, and the “PBM 8-mer E-score” value was -0.0134 ± 0.061. For CTTGTATA, the “PBM 8-mer E-score” value was 0.164 ± 0.018. For AAAGCTGC, the “PBM 8-mer E-score” value was 0.108 ± 0.027. GCACCCCA was tested, and the “PBM 8-mer E-score” value was 0.24 ± 0.031. ACGGTGAG was tested, and the “PBM 8-mer E-score” value was -0.0622 ± 0.023. For CTCAAGTC, the “PBM 8-mer E-score” value was 0.0478 ± 0.02. With CTTACTAC the “PBM 8-mer E-score” value was 0.202 ± 0.032. For AGCTTCTG, the “PBM 8-mer E-score” value was -0.127 ± 0.071. With CCCGCCCA the “PBM 8-mer E-score” value was 0.4 ± 0.012. With ACGTGATA the “PBM 8-mer E-score” value was 0.244 ± 0.05. With GATAACTA the “PBM 8-mer E-score” value was 0.237 ± 0.0032. For CGAACATA, the “PBM 8-mer E-score” value was 0.233 ± 0.037. GAAGGGGA was tested, and the “PBM 8-mer E-score” value was -0.0692 ± 0.0026. For GTGCCGCA, the “PBM 8-mer E-score” value was -0.0229 ± 0.078. With CTAAGGGC the “PBM 8-mer E-score” value was -0.156 ± 0.055. TAGACAAA was tested, and the “PBM 8-mer E-score” value was 0.053 ± 0.034. With AAGGGGCG the “PBM 8-mer E-score” value was 0.0188 ± 0.025. With GTGCGCAC the “PBM 8-mer E-score” value was 0.157 ± 0.1. GAAAACGA was tested, and the “PBM 8-mer E-score” value was -0.0116 ± 0.016. In the case of ACTAGTAT, the “PBM 8-mer E-score” value is reported as 0.201 ± 0.067. AAGACACA was tested, and the “PBM 8-mer E-score” value was 0.0534 ± 0.033. AGCAGTTC was tested, and the “PBM 8-mer E-score” value was 0.00143 ± 0.078. In the case of AATTATTG, the “PBM 8-mer E-score” value is reported as 0.262 ± 0.017.
